High-throughput results: PubChem BioAssay, National Center for Advancing Translational Sciences (NCATS)
Shown are actives, neighbours in structure and some others; about 12% of the full set was active somewhere.
Sfp inh = blocks B. subtilis Sfp PPTase activity. Q9F4F7. hit rate 3.5% among 310,000. Biochemical Sfp PPTase activity, qHTS. AID 1490. Potency, µM, inactives show largest response in the series, negative = inhibition, hits mostly inhibitors;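 further: the enzyme is Sfp with the accession as filed and its product quenches rhodamine fluorescence; 0% = enzyme reaction without inhibitor and -100% = no enzyme wells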
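Buffer: 50 mM Hepes-Na pH 7.6, 10 mM MgCl2, 0.01% Nonidet P-40, 0.01% BSA. Enzyme 15 nM, pre-exposed to compound 15 min; substrates then added and fluorescence change tracked over 30 min.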
BAZ2B inh = blocks human BAZ2B; Q9UIF8; AlphaScreen BAZ2B-H3K14Ac peptide displacement; Potency, µM (highest dose often 114 µM), for the others: at the highest dose activity change, negative = inhibition, most hits filed as inhibitors; hit rate 4.4% among 360,000; further: on the % scale 0 is the no-effect control and ±100 the full control effect; nearly all actives have a fitted effect of over 60% in size
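Protein-peptide AlphaScreen: BAZ2B 50 nM, b-H3K14Ac 50 nM, 1x PBS pH 7.4 + 0.01% Tween-20. Preincubation 30 min RT; cpd 30 min RT (top 110 uM); beads 20 min RT, light-protected.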
L3MBTL1 inh = L3MBTL1 (human) inhibition. Q9Y468. AlphaScreen L3MBTL1–H3K9me1 peptide binding. Potency, µM (doses to about 57.1 µM), for inactives: top-dose activity, negative = inhibition, hits mostly inhibitors. hit rate 0.66% among 230,000; further: on the % scale 0 is the no-effect control and ±100 the full control effect; nearly all actives have a fitted effect of over 60% in size
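Read-out is AlphaScreen signal from streptavidin donor and nickel chelate acceptor beads (10 ug/mL final each) bridging L3MBTL1 (50 nM) and biotinylated K9-monomethylated H3(1-15) peptide (75 nM), after 30 min compound exposure at room temperature.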
JMJD2A Tudor inh = inhibitors of human JMJD2A Tudor domain. Potency, µM (series often up to 114 µM), inactives show at the top dose activity change, negative = inhibition, most hits filed as inhibitors. hit rate 4.4% among 390,000. AlphaScreen JMJD2A-Tudor / H3K4me3 peptide binding; further: on the % scale 0 is the no-effect control and ±100 the full control effect; nearly all actives have a fitted effect of over 50% in size
Target sequence (O75164 whole entry, looked up, the tested form may be a part): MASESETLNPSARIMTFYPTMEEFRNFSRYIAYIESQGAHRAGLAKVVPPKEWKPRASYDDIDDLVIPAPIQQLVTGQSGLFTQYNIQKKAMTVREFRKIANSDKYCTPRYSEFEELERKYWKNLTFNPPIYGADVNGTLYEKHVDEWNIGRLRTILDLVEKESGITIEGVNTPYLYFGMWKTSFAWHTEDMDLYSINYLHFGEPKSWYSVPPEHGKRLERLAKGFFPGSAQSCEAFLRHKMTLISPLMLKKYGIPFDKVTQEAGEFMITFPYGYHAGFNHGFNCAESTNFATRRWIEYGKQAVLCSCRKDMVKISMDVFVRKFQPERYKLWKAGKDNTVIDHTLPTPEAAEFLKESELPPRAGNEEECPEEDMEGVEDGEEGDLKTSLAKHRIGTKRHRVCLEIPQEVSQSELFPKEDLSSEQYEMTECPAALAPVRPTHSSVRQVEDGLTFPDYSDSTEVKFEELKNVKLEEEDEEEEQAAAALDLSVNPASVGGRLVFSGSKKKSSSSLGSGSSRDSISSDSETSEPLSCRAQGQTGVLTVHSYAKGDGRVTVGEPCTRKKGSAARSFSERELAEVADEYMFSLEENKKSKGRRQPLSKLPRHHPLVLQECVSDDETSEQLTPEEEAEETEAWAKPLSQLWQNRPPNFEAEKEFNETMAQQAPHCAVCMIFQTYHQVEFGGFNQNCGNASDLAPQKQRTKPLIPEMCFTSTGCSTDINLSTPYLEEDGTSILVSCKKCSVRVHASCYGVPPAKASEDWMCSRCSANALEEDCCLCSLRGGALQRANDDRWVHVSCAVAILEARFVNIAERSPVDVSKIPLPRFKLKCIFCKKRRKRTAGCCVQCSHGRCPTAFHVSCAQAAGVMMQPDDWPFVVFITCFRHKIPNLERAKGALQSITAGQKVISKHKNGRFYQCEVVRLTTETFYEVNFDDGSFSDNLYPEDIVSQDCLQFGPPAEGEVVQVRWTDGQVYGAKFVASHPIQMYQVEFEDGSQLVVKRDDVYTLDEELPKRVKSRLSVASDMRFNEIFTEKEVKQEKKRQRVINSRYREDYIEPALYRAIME
HP1b chromo inh = inhibitors of HP1-beta chromodomain binding to methylated histone tails. P83916. AlphaScreen HP1-beta / biotin-H3K9me3 peptide binding. Potency, µM (doses to about 114 µM), for inactives: top-dose activity change, negative = inhibition, hits mostly inhibitors. hit rate 0.56% among 390,000; further: nearly all actives have a fitted effect of over 70% in size
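HP1-beta protein (50 nM final) preincubated 30 min at room temperature with biotinylated H3(1-18)K9me3 peptide (50 nM) in PBS pH 7.4, 0.01% Tween-20, then compound added for 30 min. AlphaScreen streptavidin donor/nickel chelate acceptor beads (10 ug/mL final), 30 min dark, luminescence read.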
G9a block = inhibitors of human histone lysine methyltransferase G9a; G9a H3K9 monomethylation, AlphaScreen, 2 h; Potency, µM (top dose mostly 102 µM), for the others: top-dose activity, negative = inhibition, actives largely listed as inhibitors; hit rate 8.8% among 350,000; AID 504332; further: on the % scale 0 is the no-effect control and ±100 the full control effect; nearly all actives have a fitted effect of over 75% in size
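Chemiluminescent proximity detection of H3K9 monomethylation, read after 10 min bead incubation in the dark. Reaction: 20 nM G9a, 500 nM biotin-H3K9 peptide, 20 uM SAM cofactor, 2 h, room temperature, following 15 min enzyme-compound preincubation.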
Active calls of the source: *; [ ] = dose if it differs, or a comment. The call rests on the fitted dose curve; in most records, active means well fitted curve in the direction sought with a large enough effect; inconclusive means small, poorly fitted or top-dose-only effect, or another doubt; inactive means no such curve, though single readings can be large; an effect the other way counts as inactive or inconclusive. Potency means the concentration at half of the fitted maximal effect.

O=C(Nc1cccnc1)C1(F)C(F)(F)C(F)(F)C(F)(F)C(F)(F)C1(F)F was read as Sfp inh 29%, BAZ2B inh -31%, L3MBTL1 inh 7%, JMJD2A Tudor inh 79µM*, HP1b chromo inh 14% and G9a block 50µM*.
`CC(C)(C)C(=O)CC1(O)C(=O)N(Cc2ccccc2)c2ccccc21` (stereo not given) gave Sfp inh 9%, BAZ2B inh inconclusive, JMJD2A Tudor inh -22%, HP1b chromo inh 22% and G9a block 14%[0.501 µM].
`Cc1ccccc1Cn1cc(NC(=O)c2cc(C3CC3)on2)cn1` gave Sfp inh 5%, BAZ2B inh inconclusive, L3MBTL1 inh -23%, JMJD2A Tudor inh -16%, HP1b chromo inh 6%[57 µM] and G9a block 40µM*.
For CCOc1ccccc1CNC(=O)CC(C)n1ccc(C)n1 (stereo not given) the results were BAZ2B inh -3%, JMJD2A Tudor inh -20%, HP1b chromo inh 32% and G9a block 4%[59 µM].
Screening CCCCn1c(=O)c2oc3ccccc3c2n(Cc2ccc(C)cc2)c1=O returned BAZ2B inh 3%, JMJD2A Tudor inh -3%, HP1b chromo inh 29% and G9a block 10%[59 µM].
COc1cc(NCCCC(C)N)c2ncccc2c1 (stereo not given) was read as Sfp inh 56µM*, BAZ2B inh 32µM*, L3MBTL1 inh -17%, JMJD2A Tudor inh 22µM*, HP1b chromo inh -10% and G9a block inconclusive.
`C=CCNCCOCCOc1ccc(Cl)cc1C(C)(C)C` gave Sfp inh -72%, BAZ2B inh 50µM*, L3MBTL1 inh 7%, JMJD2A Tudor inh 2µM*, HP1b chromo inh -45% and G9a block 8.9µM*.
Screening COC(=O)c1cc(CN2CCN(c3ccccc3C)CC2)ccc1O returned Sfp inh -11%, BAZ2B inh 56µM*, JMJD2A Tudor inh 2µM*, HP1b chromo inh inconclusive and G9a block 7.1µM*.
Screening COc1ccccc1Cn1c(-c2ccco2)nc2nc3ccccc3nc21 returned JMJD2A Tudor inh 0% and HP1b chromo inh 21%.
Screening O=C(Cc1ccccc1F)Nc1cc(S(=O)(=O)N2CCCC2)ccc1Cl returned BAZ2B inh -6%, L3MBTL1 inh 1%, JMJD2A Tudor inh -5%, HP1b chromo inh 22% and G9a block 27%[59 µM].
`C/C(=N\NC1=N[C@H]2CS(=O)(=O)C[C@H]2S1)c1ccccc1` gave Sfp inh inconclusive, BAZ2B inh inconclusive, JMJD2A Tudor inh inconclusive, HP1b chromo inh 12% and G9a block 50µM*.
For CC(=O)Nc1ccc(NC(=O)C(Cc2ccccc2)N2Cc3ccccc3C2=O)cc1 (stereo not given) the results were BAZ2B inh -12%, JMJD2A Tudor inh -15%, HP1b chromo inh 1% and G9a block -28%[59 µM].
Screening N#Cc1ccc(C(=O)OCC(=O)N2CCOCC2)cc1 returned Sfp inh 17%, BAZ2B inh -25%, JMJD2A Tudor inh 1%, HP1b chromo inh 29% and G9a block 50µM*.
CCc1nn(CC(=O)NC(C)CCc2ccccc2)c(=O)c2cc3occc3n12 (stereo not given) was read as Sfp inh 17%, BAZ2B inh -17%, JMJD2A Tudor inh 45µM*, HP1b chromo inh -2% and G9a block 29%.
Cn1c(=O)c2c(ncn2CC(=O)OCC(=O)NCc2ccccc2Cl)n(C)c1=O was read as Sfp inh 0%, BAZ2B inh 9%, L3MBTL1 inh 5%, JMJD2A Tudor inh -14%, HP1b chromo inh 19% and G9a block 2%[59 µM].
CCC1C(=O)Nc2ccccc2N1C(=O)c1ccc(Cl)nc1 (stereo not given) was read as Sfp inh 12%, BAZ2B inh 5%, JMJD2A Tudor inh 100µM*, HP1b chromo inh 21% and G9a block 31%.
`O=C(CCl)N1c2ccccc2Oc2ccc3ccccc3c21` gave JMJD2A Tudor inh 56µM* and HP1b chromo inh 71µM*.
`O=C(NCCCN1CCOCC1)c1ccc2c(=O)n(Cc3cccc(Br)c3)c(=S)[nH]c2c1` gave Sfp inh -4%, BAZ2B inh -24%, JMJD2A Tudor inh inconclusive, HP1b chromo inh inconclusive and G9a block 35µM*.
For CCOC(=O)CC(NC(=O)CCc1c(C)nc2cc(-c3ccccc3)nn2c1C)c1ccc(C)cc1 (stereo not given) the results were BAZ2B inh -12%, JMJD2A Tudor inh -6%, HP1b chromo inh 54% and G9a block -1%[59 µM].
For COc1ccc(OCc2ccc(-c3nc(C#N)c(N4CCC(C(N)=O)CC4)o3)o2)cc1 the results were BAZ2B inh inconclusive, JMJD2A Tudor inh inconclusive, HP1b chromo inh 14% and G9a block -7%[59 µM].
Screening CC(Oc1ccccc1)C(=O)Nc1nnc2n1CCS2 (stereo not given) returned BAZ2B inh 20µM*, JMJD2A Tudor inh 28µM*, HP1b chromo inh -5%[57 µM] and G9a block 1.6µM*.
`O=C(CCCCn1cnc2c(=S)nc[nH]c21)Nc1ccc(C(=O)O)c(O)c1` gave JMJD2A Tudor inh 2.8µM* and HP1b chromo inh 71µM*.
`Cc1cc(C)c(NC(=O)Cn2c(=O)n(Cc3ccc(C(=O)NCc4ccco4)cc3)c(=O)c3sccc32)c(C)c1` gave BAZ2B inh 50µM*, JMJD2A Tudor inh -4%, HP1b chromo inh 63% and G9a block -9%[59 µM].
O=[N+]([O-])c1ccc([N+](=O)[O-])c(Nc2ccc(N3CCOCC3)cc2)c1 was read as Sfp inh 11%, BAZ2B inh 18µM*, L3MBTL1 inh -9%, JMJD2A Tudor inh 18µM*, HP1b chromo inh inconclusive and G9a block -35%[12.7 µM].
`O=c1[nH]c2ccc(S(=O)(=O)NCc3ccccc3)cc2[nH]1` gave Sfp inh 12%, BAZ2B inh -15%, L3MBTL1 inh 0%, JMJD2A Tudor inh -15%, HP1b chromo inh -8% and G9a block 4%.
Screening CC(C)=C1C(=O)NN(c2ccc(C)c(Cl)c2)C1=O returned Sfp inh 14%, BAZ2B inh inconclusive, L3MBTL1 inh -20%, JMJD2A Tudor inh -28%, HP1b chromo inh -6% and G9a block 8.9µM*.
Screening O=C(NCCc1csc(-c2ccc(F)cc2)n1)c1cccc(F)c1 returned BAZ2B inh 19%, JMJD2A Tudor inh -6%, HP1b chromo inh 27%[57 µM] and G9a block 2%[59 µM].
